Sampled rows, rich in hits. Any-hit rate of the full collection: about 12%.
PLK1 PBD block: inhibitors of human PLK1 polo-box domain binding; Plk1 PBD binding of FITC phosphopeptide, fluorescence polarization; Potency, µM, hits mostly inhibitors; 360,000 compounds, 2.8% hits; AID 720504; also: series mostly up to about 57 µM; nearly all actives have a fitted effect of over 65% in size
Target sequence (P53350 whole entry, looked up, the tested form may be a part): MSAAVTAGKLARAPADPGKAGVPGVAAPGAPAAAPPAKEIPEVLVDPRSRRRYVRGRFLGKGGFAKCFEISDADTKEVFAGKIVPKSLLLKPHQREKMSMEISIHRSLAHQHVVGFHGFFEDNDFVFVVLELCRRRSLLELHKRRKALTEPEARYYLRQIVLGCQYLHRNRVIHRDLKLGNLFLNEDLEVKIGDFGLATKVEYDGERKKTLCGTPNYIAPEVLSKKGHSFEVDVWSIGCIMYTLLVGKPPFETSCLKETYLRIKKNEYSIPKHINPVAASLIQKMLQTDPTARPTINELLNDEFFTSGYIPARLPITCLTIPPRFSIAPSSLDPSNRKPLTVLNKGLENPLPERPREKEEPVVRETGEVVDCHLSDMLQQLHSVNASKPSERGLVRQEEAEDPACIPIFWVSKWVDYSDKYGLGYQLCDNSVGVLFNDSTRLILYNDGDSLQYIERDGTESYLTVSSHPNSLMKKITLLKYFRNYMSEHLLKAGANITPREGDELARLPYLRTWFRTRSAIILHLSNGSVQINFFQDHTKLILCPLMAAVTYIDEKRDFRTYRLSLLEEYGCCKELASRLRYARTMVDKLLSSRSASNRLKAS
BAZ2B block: BAZ2B (human) inhibition; AlphaScreen BAZ2B-H3K14Ac peptide displacement; Potency, µM (highest dose often 114 µM), most hits filed as inhibitors; 360,000 compounds, 4.4% hits; also: nearly all actives have a fitted effect of over 60% in size
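AlphaScreen displacement of biotin-H3(5-23)K14Ac peptide (50 nM final) from BAZ2B (50 nM final) in PBS pH 7.4, 0.01% Tween-20; complex preformed 30 min RT, then compounds (top 110 uM) 30 min RT, beads 20 min dark.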
JMJD2A Tudor inh: inhibitors of human JMJD2A Tudor domain; Potency, µM (top dose mostly 114 µM), usual class: inhibitors; O75164; AID 504339; AlphaScreen JMJD2A-Tudor / H3K4me3 peptide binding; 390,000 compounds, 4.4% hits; also: nearly all actives have a fitted effect of over 50% in size
PI5P4K alpha inh: blocks human PI5P4K alpha kinase activity; max response, %; P48426; AID 652105; 330,000 compounds, 1.2% hits; PI5P4Kalpha enzyme, ADP-Glo luminescence, 60 min; hits give low values; active = max response of -50% or lower; inconclusive = between -30% and -50%; inactive = -30% or higher; also: value at the top dose of about 77 µM
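ADP-Glo luminescence end-point after a 60 min room-temperature kinase reaction. PI5P4Kalpha and substrate in HEPES pH 7.4 buffer with EGTA, 0.1% CHAPS and 5% DMSO; ATP at 5 microM final.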
G9a inh: G9a (human) methyltransferase inhibition. 350,000 compounds, 8.8% hits. Q96KQ7. Potency, µM (titrated, usually from 102 µM), usual class: inhibitors. G9a H3K9 monomethylation, AlphaScreen, 2 h; also: nearly all actives have a fitted effect of over 75% in size
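Step 1: enzyme (final 20 nM) with compound, 15 min RT. Step 2: substrate peptide 500 nM and SAM 20 uM, 2 h RT. Step 3: anti-H3K9me1 antibody and AlphaScreen beads, 10 min, then plate read.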
HP1b chromo inh: inhibitors of HP1-beta chromodomain binding to methylated histone tails | P83916 | AlphaScreen HP1-beta / biotin-H3K9me3 peptide binding | Potency, µM (titrated, usually from 114 µM), actives largely listed as inhibitors | 390,000 compounds, 0.56% hits | AID 540317; also: nearly all actives have a fitted effect of over 70% in size
Target sequence (P83916 whole entry, looked up): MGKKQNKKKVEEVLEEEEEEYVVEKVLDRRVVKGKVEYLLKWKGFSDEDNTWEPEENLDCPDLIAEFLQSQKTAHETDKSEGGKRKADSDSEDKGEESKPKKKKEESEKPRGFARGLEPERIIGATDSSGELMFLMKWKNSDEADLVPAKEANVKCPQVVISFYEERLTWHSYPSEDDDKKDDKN
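Compound inhibition of the preformed complex between 50 nM HP1-beta and 50 nM biotinylated H3K9me3 peptide was read by AlphaScreen. Buffer was PBS pH 7.4 with 0.01% Tween-20. Incubations ran 30 min at room temperature, with 10 ug/mL donor/acceptor beads.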
Hits are given with their value; 0 = inactive; ? = inconclusive; - = no result given; [ ] = remark or other dose. Unless noted, calls follow the shape of the dose curve; as a rule, active = well fitted curve in the direction sought with a large enough effect; inconclusive = small, poorly fitted or top-dose-only effect, or another doubt; inactive = no such curve, though single readings can be large; an effect the other way counts as inactive or inconclusive.

SMILES | PLK1 PBD block | BAZ2B block | JMJD2A Tudor inh | PI5P4K alpha inh | G9a inh | HP1b chromo inh
O=S(=O)(Nc1ccccc1Cl)c1ccc2[nH]c(=S)oc2c1 | 0 | ? | 0 | 0 | 7.1µM | 0
CCCNc1c(N)n(-c2ccccc2)c(=O)[nH]c1=O | 0 | 56µM | ? | - | 35µM | 0
COc1ccc(NC(=O)CCS(=O)(=O)c2nc(-c3cccs3)cc(C(F)(F)F)n2)cc1OC | - | 0 | 0 | - | 0 | 0
COc1ccc(Nc2nc(N)c([N+](=O)[O-])c(N3CCOCC3)n2)cc1 | 0 | ? | ? | 0 | ? | 0
CC(=O)c1ccc(N2CCN(C(=O)C3CCCN(S(=O)(=O)c4c(C)[nH]c(=O)[nH]c4=O)C3)CC2)cc1 (stereo unspecified) | 15µM | 0 | 0[11.4 µM] | 0 | 0 | 0
CCc1ccc(S(=O)(=O)N/N=C(/C)c2ccncc2)cc1 | ? | 0 | 0 | 0 | 39.8µM | 0
O=C(NCC(O)CO)c1csc(Nc2cccc3ccccc23)n1 (stereo unspecified) | 0 | ? | 0 | 0 | 39.8µM | 0
O=C(COc1ccccc1/C=C\c1nc(O)c([N+](=O)[O-])c(=O)[nH]1)Nc1ccccc1 | 0 | ? | 0 | -55 | 50µM | 0
COc1cccc(/C=N/NC(=O)C[n+]2ccccc2)c1O | 0 | 18µM | 45µM | 0 | 0 | 0
COc1cccc(C2=CC(c3cc(OC)ccc3OC)n3nnnc3N2)c1 (stereo unspecified) | 0 | 0 | 0 | 0 | ? | 0
CCc1ccc2nc(NC(=O)C3CSC4(C)CCC(=O)N34)sc2c1 (stereo unspecified) | 0 | 0 | 0 | 0 | 28.2µM | 0
CSc1nnc(N2C(=O)C(O)=C(C(=O)c3ccco3)C2c2ccccc2F)s1 (stereo unspecified) | 0 | 0 | 50.1µM | ? | 0[0.0925 µM] | 0
Clc1ccc(SCCn2ccnc2)cc1 | 0 | 56µM | 3.5µM | 0 | 32µM | ?
COC(=O)c1cc(=O)n(Cc2ccco2)c(=Nc2ccc(F)c(Cl)c2)s1 | 0 | ? | ? | 0 | 35µM | 0
CS(=O)(=O)c1cccc(NC(=O)C2CCCN2S(=O)(=O)c2ccc(F)cc2)c1 (stereo unspecified) | 0 | 0 | 0 | 0 | ? | 0
O=C(CSc1nnc(NC(=O)C2CC(=O)N(c3ccc(F)cc3)C2)s1)NCC1CCCO1 (stereo unspecified) | 0 | 0 | 0 | 0 | 44.7µM | 0
CCc1cccc(C)c1NC(=O)COCc1cc(-c2ccc3c(c2)OCO3)on1 | - | 0 | 0 | - | 0 | 0
Cn1c(=O)c2c(nc(CN3CCN(C(=O)c4ccco4)CC3)n2Cc2cccc(Cl)c2)n(C)c1=O | 0 | - | 0 | - | ? | 0
Cc1c(C(N)=O)sc(N)c1C(=O)OC(C)C | ? | 0 | 0 | 0 | 39.8µM | 0
CCn1c(C)cc(/C=C2/SC(=S)N(CC(=O)O)C2=O)c1C | 0 | 0 | 0 | 0 | 50µM | 0
Cn1c(NCCc2ccncc2)nc2cc(-c3cccc(C(F)(F)F)c3)sc2c1=O | 0 | - | - | 0 | - | -
Cc1ccc(-c2ccccc2NC(=O)CS(=O)CC(=O)Nc2ccc(C)c(Cl)c2)o1 (stereo unspecified) | 18.9µM | 0 | 0 | 0 | 35.5µM | 0
CCn1c(-c2cccnc2)n[nH]c1=S | 0 | ? | 22µM | - | 0[0.501 µM] | 0
CC(=O)Nc1ccc(NC(=O)CC2Nc3cccc4cccc(c34)NC2=O)cc1 (stereo unspecified) | 0 | 0 | 0 | ? | 0[12.7 µM] | 0
C/C(=N\NC(=O)c1cc(C)nc2ccccc12)c1ccncc1 | 0 | 0 | 0 | 0 | - | 0
SMILES | PLK1 PBD block | BAZ2B block | JMJD2A Tudor inh | PI5P4K alpha inh | G9a inh | HP1b chromo inh
CC1S/C(=N/N=C2CCCCC2)NC1=O (stereo unspecified) | 0 | 50µM | ? | 0 | 0 | 0
COc1cc(OC)c(OC)cc1CNC(=O)c1cc(=O)[nH]c2ccccc12 | 0 | 0 | 0 | 0 | 0 | 0
Cc1ccc2c(Cl)cc(Cl)c(OCC(=O)N3CCOCC3)c2n1 | 0 | 0 | 0 | 0 | 0[12.7 µM] | 0
CC(C)(C)OC(=O)N1CCc2onc(-c3ccc(N)cc3)c2C1=O | 0 | - | - | 0 | - | -
COc1ccc(N=C2C(=S)N(c3ccc(OC)cc3)C(=NS(=O)(=O)c3ccccc3)N2c2ccccc2)cc1 | 2.99µM | - | ? | ? | - | 10µM
COc1ccc(-c2cn3nc(N4CCCC(C(=O)Nc5cccc(Cl)c5C)C4)sc3n2)cc1 (stereo unspecified) | - | 0 | 0 | - | 0 | 0
CCc1nc2ccc(C(=O)N3CCN(S(=O)(=O)CC)CC3)cn2c1N(CC)Cc1cccc(Br)c1 | 0 | - | - | 0 | - | -
CCOc1ccccc1NC(=O)c1c(NCc2cccs2)sc2c1CCCCC2 | - | 0 | 0 | - | ? | 0
O=C(COc1ccccc1)Nc1nnc(-c2ccco2)o1 | 0 | 18µM | 14µM | 0 | ? | 0
O=C(NC1CCS(=O)(=O)C1)C1CCCCN1S(=O)(=O)c1ccc(Cl)cc1 (stereo unspecified) | ? | 0 | 0 | - | 28µM | 0
Cc1cccc(-n2cnc(C(=O)N/N=C\c3ccc(Br)cc3)c2)n1 | 0 | 0 | ? | 0 | 0 | 0
CCC(=O)Nc1ccc2oc(-c3cccc(C)c3)nc2c1 | 2.99µM | 0 | ? | ? | 0[12.7 µM] | ?
Cc1cccc(Cn2c(SCc3ccc(C(=O)NCc4cccs4)cc3)nc3cccnc32)c1 | - | 0 | 0 | - | ? | 0
CCc1cccc(C)c1NS(=O)(=O)Cc1ccccc1 | 0 | 0 | 0 | 0 | 79µM | 0
Cc1ccc(-c2csc3ncnc(SCc4ccc(C(=O)O)cc4)c23)cc1 | 0 | 50.1µM | ? | 0 | - | 0
N#C/C(=C(/O)CSc1nnc(Cc2cccs2)n1C1CCCCC1)c1nc2ccccc2[nH]1 | 0 | 0 | 0 | -64 | ? | 0
COc1ccc2cc(C3C(C#N)=C(N)OC(C)=C3C(C)=O)c(Cl)nc2c1 (stereo unspecified) | 0 | 0 | 0 | 0 | ? | 0
c1ccn2c(SCc3ccc4c(c3)OCCO4)nnc2c1 | 0 | ? | 0 | 0 | 56µM | 0
COc1cccc(Nc2ccccc2C(=O)O)c1 | 0 | ? | 0 | 0 | 40µM | 0
COCCN1C(=O)C(O)=C(C(C)=O)C1c1ccc(OC)c(OC)c1 (stereo unspecified) | 0 | ? | 16µM | 0 | 45µM | 0
CC(C)C[C@H]1CN([C@@H](CC(C)C)CN2CCCC2CN2C(=S)NC[C@@H]2Cc2ccccc2)C(=S)N1CC1CCCCC1 (stereo partly specified) | 0 | - | - | 0 | - | -
Cc1nnc(N2CCCC(C(=O)NCc3ccc(OC(C)C)cc3)C2)c2nn(-c3ccccc3)c(C)c12 (stereo unspecified) | 0 | 0 | 0 | 0 | - | 0
CC1Cn2c(C(=O)NCc3ccccc3Cl)cc3cccc(c32)S1 (stereo unspecified) | - | 0 | 0 | - | 0 | 0
CCn1c(=O)cc(SCC(=O)N2CCN(C3CCCCC3)CC2)c2ccccc21 | 0 | 0 | 0 | - | 0 | 0
CCc1ccc(-c2nc(CSCC(=O)N3CCN(c4ccccn4)CC3)c(C)o2)cc1 | 0 | 50.1µM | ? | 0 | 0 | 0

High-throughput results (PubChem BioAssay)
